Common to all, as to set-up: scale not given: direction of the effect not stated beside the values
In assay [1] the target is Protein translocase subunit SecA (Escherichia coli (strain K12)) (UniProt P10408). Put plainly: Assay to Identify E. coli SecA ATPase Inhibitors. Type of assay: functional. Particulars: 30 µM.
Assay [2] has as its target T1, Ubiquitin-activating enzyme e1, putative (Leishmania donovani (strain BPK282A1)) (UniProt E9BSI1).
T1 sequence (whole entry): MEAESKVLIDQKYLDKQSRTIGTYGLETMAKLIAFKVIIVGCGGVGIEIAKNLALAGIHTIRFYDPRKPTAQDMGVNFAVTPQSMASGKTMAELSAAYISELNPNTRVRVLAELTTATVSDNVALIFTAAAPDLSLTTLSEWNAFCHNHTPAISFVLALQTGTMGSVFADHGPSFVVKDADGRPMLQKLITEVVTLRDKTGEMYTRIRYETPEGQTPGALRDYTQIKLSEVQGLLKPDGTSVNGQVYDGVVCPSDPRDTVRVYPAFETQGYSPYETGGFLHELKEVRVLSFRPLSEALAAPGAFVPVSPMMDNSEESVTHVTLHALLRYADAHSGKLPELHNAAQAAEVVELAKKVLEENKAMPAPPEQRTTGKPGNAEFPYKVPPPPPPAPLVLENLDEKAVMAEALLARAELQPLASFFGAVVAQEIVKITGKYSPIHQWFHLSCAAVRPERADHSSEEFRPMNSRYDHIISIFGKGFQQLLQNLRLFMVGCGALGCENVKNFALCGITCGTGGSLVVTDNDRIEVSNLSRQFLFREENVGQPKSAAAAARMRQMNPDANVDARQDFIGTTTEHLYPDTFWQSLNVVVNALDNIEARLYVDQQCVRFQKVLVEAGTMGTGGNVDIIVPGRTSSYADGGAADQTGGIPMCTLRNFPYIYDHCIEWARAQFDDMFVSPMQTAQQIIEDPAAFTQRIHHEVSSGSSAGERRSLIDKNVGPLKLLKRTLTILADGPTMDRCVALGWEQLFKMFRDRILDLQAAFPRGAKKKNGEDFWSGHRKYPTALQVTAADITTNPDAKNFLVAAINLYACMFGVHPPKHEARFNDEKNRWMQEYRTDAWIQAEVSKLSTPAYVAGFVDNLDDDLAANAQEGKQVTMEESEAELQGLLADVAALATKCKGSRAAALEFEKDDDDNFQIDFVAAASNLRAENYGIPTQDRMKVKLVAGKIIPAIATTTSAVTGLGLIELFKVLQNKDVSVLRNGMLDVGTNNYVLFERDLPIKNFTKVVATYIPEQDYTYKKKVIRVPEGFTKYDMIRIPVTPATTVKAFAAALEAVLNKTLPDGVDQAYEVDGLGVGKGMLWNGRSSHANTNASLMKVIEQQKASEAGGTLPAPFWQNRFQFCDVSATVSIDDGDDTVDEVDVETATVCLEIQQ
Kind of assay: Leishmania donovani Ubiquitin Activating Enzyme (LdE1). Type of assay: functional. To be noted: 30 µM.

The target in assay [3] is AMP-activated protein kinase, AMPK (Homo sapiens) (UniProt P54646+O43741+P54619+Q9UGJ0+Q9Y478+Q13131+Q9UGI9). Put plainly: AMP-dependent Kinase enzyme assay. An in vitro enzyme assay that detects ADP turnover that is directly proportional to AMPK activity. This uses naive AMPK that is activated during the assay with MK-8722. Type of assay: functional. To be noted: 30 µM.

Assay [4] has as its target Sialic acid-binding Ig-like lectin 9 (Homo sapiens) (UniProt Q9Y336). Kind of assay: Hs-Siglec9 ALPHAscreen SOP 20170721. To be noted: 10 µM. On the technique in general: Alpha assays give light when donor and acceptor beads are brought close together.
A further assay relates to Trypanosoma cruzi. Put plainly: Trypanosoma cruzi phosphomannomutase and mannose-1-phosphate guanylyltransferase assay. Type of assay: functional. Particulars: 10 µM.
Assay [5] has as its target T2, Arginase-2, mitochondrial (Homo sapiens) (UniProt P78540).
T2 sequence (whole entry): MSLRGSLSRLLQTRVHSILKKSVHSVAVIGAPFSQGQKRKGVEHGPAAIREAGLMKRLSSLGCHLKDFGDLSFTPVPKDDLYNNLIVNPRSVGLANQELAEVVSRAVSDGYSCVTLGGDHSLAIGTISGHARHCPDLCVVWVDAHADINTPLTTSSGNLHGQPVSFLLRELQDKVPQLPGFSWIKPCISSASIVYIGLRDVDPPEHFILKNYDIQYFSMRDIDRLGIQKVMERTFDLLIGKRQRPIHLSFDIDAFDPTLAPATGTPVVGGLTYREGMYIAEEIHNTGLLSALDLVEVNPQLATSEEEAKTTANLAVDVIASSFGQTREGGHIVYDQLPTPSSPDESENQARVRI
Put plainly: in vitro enzyme assay to detect the production of urea directly proportional to the activity of Arginase II. Also: in the data most compounds retested in dose-response had high values. Type of assay: functional. To be noted: 33.3 µM.

For assay [6], the target named is T3, Proteasome subunit beta (Trypanosoma cruzi) (UniProt O96673).
T3 sequence (whole entry): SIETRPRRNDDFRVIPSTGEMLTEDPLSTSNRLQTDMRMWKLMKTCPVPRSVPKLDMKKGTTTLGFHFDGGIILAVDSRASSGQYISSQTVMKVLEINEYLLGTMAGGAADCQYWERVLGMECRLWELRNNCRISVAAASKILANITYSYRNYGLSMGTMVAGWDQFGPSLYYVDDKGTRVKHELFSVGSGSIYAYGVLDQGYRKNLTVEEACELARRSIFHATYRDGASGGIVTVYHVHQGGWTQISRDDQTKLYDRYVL
Put plainly: Trypanosoma cruzi proteasome chymotrypsin-like activity (TcProtChymo) assay. Also: in the data most compounds retested in dose-response had high values. Type of assay: functional. To be noted: 9.37 µM.

Another assay is filed under the species Homo sapiens. Kind of assay: To identify inhibition of the IFN signalling (Jak-Stat) pathway via expression of an eGFP reporter gene under the control of an IFN-stimulated response element (ISRE) containing MxA promoter. Particulars: 30 µM. Type of assay: functional. On the technique in general: Reporter assays use an easily measured gene product as a stand-in for the process of interest.

Assay [7] deals with T4, Tyrosyl-tRNA synthetase, putative (Trypanosoma cruzi (strain CL Brener)) (UniProt Q4DSP6).
T4 sequence (whole entry): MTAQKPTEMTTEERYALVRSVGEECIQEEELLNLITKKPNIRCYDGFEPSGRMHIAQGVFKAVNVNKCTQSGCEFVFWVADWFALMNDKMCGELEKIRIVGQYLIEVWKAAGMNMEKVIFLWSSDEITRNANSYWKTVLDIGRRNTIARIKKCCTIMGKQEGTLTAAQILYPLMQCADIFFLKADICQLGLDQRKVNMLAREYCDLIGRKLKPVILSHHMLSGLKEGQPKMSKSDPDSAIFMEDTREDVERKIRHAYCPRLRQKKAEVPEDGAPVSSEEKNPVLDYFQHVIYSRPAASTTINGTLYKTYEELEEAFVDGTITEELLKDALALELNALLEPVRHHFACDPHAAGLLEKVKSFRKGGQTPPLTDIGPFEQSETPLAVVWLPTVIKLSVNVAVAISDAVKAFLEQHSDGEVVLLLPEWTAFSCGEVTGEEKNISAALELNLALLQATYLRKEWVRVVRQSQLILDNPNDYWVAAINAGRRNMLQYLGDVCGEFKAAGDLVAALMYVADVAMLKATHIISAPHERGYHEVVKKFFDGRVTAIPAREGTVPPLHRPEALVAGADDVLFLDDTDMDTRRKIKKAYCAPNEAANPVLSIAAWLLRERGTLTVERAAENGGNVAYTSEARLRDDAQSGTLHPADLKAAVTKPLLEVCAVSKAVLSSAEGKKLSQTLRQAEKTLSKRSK
Kind of assay: Trypanosoma cruzi tyrosyl tRNA synthetase (TcYRS) _High Tyrosine SOP. Also: in the data most compounds retested in dose-response had high values. Format: functional. Particulars: 30 µM.

Assay [8] concerns the target T4, Tyrosyl-tRNA synthetase, putative (Trypanosoma cruzi (strain CL Brener)). Kind of assay: Trypanosoma cruzi tyrosyl tRNA synthetase (TcYRS) SOP. To be noted: 30 µM. Format: functional.
In assay [9] the target is Chromo domain-containing protein 1 (Saccharomyces cerevisiae (strain ATCC 204508 / S288c) (Baker's yeast)) (UniProt P32657). Kind of assay: ScCHD-1 Enzyme Inhibition Assay. Also: in the data most compounds retested in dose-response had high values. Format: functional. Particulars: 30 µM.

For some of these results: Measured potencies and affinities stand elsewhere.

The record followed here is ChEMBL document CHEMBL3988442, “University of Dundee, Small-Polar-MMV Screening Library” (2021).

Chain of Protein translocase subunit SecA (Escherichia coli (strain K12)) (P10408 whole entry): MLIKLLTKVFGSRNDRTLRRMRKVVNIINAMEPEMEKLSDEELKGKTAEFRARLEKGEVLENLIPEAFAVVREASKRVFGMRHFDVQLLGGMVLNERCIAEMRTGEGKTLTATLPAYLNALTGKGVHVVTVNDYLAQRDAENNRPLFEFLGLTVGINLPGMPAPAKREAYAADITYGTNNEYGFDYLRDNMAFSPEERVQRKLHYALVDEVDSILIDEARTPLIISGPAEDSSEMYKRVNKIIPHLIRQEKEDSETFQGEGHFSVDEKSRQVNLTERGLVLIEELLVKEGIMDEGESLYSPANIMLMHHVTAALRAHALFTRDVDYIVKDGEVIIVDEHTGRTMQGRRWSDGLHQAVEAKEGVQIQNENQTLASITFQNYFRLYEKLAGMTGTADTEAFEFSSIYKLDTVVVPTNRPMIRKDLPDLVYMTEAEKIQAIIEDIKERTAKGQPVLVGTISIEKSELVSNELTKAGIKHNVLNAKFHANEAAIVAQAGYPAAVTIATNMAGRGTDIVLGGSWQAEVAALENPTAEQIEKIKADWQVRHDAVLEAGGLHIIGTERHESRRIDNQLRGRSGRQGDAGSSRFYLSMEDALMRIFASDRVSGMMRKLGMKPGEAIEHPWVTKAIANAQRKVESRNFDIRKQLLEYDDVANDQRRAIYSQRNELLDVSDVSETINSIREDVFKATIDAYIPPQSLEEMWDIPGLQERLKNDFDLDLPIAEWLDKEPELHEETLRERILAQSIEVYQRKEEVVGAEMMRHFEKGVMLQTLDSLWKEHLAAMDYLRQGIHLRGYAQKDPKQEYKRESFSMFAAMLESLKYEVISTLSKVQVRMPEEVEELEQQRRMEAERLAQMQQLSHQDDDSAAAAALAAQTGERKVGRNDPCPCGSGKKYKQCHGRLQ
Chain of Sialic acid-binding Ig-like lectin 9 (Homo sapiens) (Q9Y336 whole entry): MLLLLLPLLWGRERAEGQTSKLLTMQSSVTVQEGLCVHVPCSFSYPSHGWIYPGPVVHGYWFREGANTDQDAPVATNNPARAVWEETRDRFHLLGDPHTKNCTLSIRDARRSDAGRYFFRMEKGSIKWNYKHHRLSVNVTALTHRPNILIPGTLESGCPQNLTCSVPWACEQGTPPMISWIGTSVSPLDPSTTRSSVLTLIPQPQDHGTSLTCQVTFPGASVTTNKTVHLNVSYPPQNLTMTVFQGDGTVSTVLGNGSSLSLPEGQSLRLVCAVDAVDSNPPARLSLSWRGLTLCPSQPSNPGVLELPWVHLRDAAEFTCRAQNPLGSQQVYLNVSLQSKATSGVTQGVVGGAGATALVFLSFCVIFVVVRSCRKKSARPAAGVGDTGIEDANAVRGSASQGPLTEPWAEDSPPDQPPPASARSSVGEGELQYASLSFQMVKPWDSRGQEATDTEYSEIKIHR
Chain of Chromo domain-containing protein 1 (Saccharomyces cerevisiae (strain ATCC 204508 / S288c) (Baker's yeast)) (P32657 whole entry, the tested form may be a part): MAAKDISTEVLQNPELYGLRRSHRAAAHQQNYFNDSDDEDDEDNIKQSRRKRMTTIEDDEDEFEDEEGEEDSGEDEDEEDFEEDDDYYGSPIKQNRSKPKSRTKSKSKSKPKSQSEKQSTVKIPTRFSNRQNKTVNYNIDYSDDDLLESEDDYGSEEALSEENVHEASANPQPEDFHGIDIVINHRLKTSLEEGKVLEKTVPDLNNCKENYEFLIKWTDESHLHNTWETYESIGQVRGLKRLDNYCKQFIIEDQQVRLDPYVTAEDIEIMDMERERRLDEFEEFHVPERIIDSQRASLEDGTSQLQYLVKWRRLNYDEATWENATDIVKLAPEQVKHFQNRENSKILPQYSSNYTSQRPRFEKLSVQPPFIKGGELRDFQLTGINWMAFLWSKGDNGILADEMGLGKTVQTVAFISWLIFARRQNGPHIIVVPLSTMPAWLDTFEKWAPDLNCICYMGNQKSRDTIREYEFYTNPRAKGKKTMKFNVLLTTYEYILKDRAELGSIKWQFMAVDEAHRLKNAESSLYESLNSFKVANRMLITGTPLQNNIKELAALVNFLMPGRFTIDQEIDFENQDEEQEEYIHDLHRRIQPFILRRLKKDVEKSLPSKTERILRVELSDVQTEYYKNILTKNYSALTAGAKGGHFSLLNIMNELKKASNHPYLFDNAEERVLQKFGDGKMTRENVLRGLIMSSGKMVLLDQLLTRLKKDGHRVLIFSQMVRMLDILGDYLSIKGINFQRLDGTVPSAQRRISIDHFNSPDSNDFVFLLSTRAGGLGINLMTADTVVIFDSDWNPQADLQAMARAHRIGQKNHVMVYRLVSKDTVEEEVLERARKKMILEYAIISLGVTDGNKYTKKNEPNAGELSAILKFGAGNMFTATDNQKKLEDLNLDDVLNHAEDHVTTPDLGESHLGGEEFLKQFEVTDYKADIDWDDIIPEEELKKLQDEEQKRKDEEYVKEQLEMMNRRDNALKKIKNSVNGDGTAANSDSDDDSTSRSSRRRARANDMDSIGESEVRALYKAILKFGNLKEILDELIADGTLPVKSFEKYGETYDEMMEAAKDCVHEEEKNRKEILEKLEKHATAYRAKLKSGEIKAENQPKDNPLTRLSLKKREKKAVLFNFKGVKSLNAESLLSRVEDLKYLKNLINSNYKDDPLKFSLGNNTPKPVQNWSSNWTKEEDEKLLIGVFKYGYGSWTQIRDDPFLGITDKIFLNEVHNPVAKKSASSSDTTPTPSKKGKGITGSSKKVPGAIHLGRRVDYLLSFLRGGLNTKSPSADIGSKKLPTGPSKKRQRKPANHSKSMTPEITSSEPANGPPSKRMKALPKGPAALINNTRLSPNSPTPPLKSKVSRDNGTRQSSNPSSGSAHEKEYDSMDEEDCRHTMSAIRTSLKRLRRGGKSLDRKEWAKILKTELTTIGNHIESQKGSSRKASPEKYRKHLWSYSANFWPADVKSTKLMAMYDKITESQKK

Regarding `CC(C)n1cc(CN2CCCN(C(=O)c3ccc[nH]3)CC2)cn1`, the Percent Effect in [1] was -1.88%; in assay [2], 13.5%; in [3], -0.748%; in assay [4], -5.21%; with Trypanosoma cruzi, 2.73%; in [5] it was 15.8%. The Percent Effect in assay [6] is 20.2%; in the assay listed under Homo sapiens, -10.5%; in assay [7], 12.9%; in [8], 13.4%; in [9], -0.327%.
Consider `CCc1nsc(NC2CCCn3nc(COC)nc32)n1` (stereo unspecified), for which the Percent Effect is -4.32% in [1]; 13.3% in assay [2]; -5.77% in assay [3]; 21.4% in assay [4]; 4.77% in the assay with Trypanosoma cruzi; 16.7% in assay [5]. Also, the Percent Effect was 9.94% in assay [6]; 7.13% in the assay listed under Homo sapiens; 3.83% in [7]; 13.6% in assay [8]; -6.59% in [9].
`N#Cc1ncn(CCC(=O)Nc2c(Cl)cccc2Cl)n1`: the Percent Effect in assay [1] is -1.01%; in assay [2], 2.74%; in [3] it was -1.08%; in assay [4] it was 6.16%; in the assay on Trypanosoma cruzi it was 1.59%; in assay [5] it was -24.8%. Moreover, the Percent Effect is 19.6% in assay [6]; -3.99% in the assay listed under Homo sapiens; 11.5% in assay [7]; 21% in assay [8]; -3.19% in [9].
Take `O=C(c1ccc(F)cc1)N1C[C@@H]2OCCN(c3ncccn3)[C@@H]2C1`: the Percent Effect was -5.16% in [1]; 5.33% in assay [2]; 3.73% in assay [3]; 9.86% in assay [4]; -5.02% with Trypanosoma cruzi; -19.9% in [5]. Moreover, the Percent Effect in [6] was 5.98%; in the assay filed under Homo sapiens, -2.35%; in assay [7], 2.08%; in assay [8] it was 15%; in [9] it was -9.01%.
`O=C(CO[C@@H]1CC[C@H]2[C@H]1OCCN2CC1CCOCC1)N1CCCC1`: the Percent Effect is -4.19% in assay [1]; 0% in assay [2]; 2.42% in [3]; -1.24% in assay [4]; -3.12% with Trypanosoma cruzi; 2.08% in assay [5]. For the same compound, the Percent Effect in assay [6] came out at 11.1%; in the assay filed under Homo sapiens, 2.51%; in [7], 8.91%; in assay [8], 8.54%; in assay [9] it was 1.37%.
Turning to `CCCn1ncc(CN2C[C@@H]3CCCN3C[C@@H]2CCSC)c1C`, the Percent Effect was 0.712% in assay [1]; 9.46% in assay [2]; 3.26% in [3]; -4.09% in assay [4]; -5.93% with Trypanosoma cruzi; -3.02% in [5]. Besides, the Percent Effect was 19.5% in assay [6]; 8.73% in the assay listed under Homo sapiens; 3.23% in assay [7]; 6.49% in assay [8]; -15% in assay [9].
For the compound `Cc1nc(COC[C@@H]2CC[C@H]3[C@H](CCN3S(C)(=O)=O)O2)cs1`, the Percent Effect in [1] was 1.19%; in [2] it was 8.11%; in assay [3] it was -0.571%; in [4], -10.8%; in the assay with Trypanosoma cruzi it was -6.94%; in assay [5] it was 7.96%. Besides, the Percent Effect was 23.4% in assay [6]; 8.05% in the assay listed under Homo sapiens; 6.49% in [7]; 10.3% in assay [8]; 0.52% in [9].
With `CCCC(C)CN1CCC(n2cc(CCCO)nn2)CC1` (stereo unspecified), the Percent Effect in [1] was -3.6%; in [2], 4.17%; in [3], -2.5%; in assay [4] it was 0.0396%; with Trypanosoma cruzi it was 1.46%; in [5], 1.32%. The Percent Effect was 2.28% in [6]; -7.18% in the assay filed under Homo sapiens; 4.21% in assay [7]; 5.13% in assay [8]; 0.69% in assay [9].
Turning to `O=C(c1ccsc1)N1CCc2c(CNc3ncccn3)n[nH]c2C1`, the Percent Effect in assay [1] is -4.87%; in [2], 10.7%; in assay [3], 4.32%; in [4] it was 1.51%; in the assay on Trypanosoma cruzi, 6.95%; in [5], -44.6%. In addition, the Percent Effect in assay [6] is 1.88%; in the assay listed under Homo sapiens, 9.05%; in assay [7] it was -1.04%; in assay [8], 7.5%; in assay [9], -6.05%.
On to `c1ccc(-c2nc(CNC3CCc4ncnn4C3)co2)cc1` (stereo unspecified), for which the Percent Effect in assay [1] was -6.67%; in assay [2] it was 20.8%; in assay [3], -3.92%; in [4] it was 12.6%; with Trypanosoma cruzi, 7.68%; in assay [5] it was -3.92%. Moreover, the Percent Effect in assay [6] is 3.21%; in the assay listed under Homo sapiens, 9.63%; in assay [7], 8.74%; in assay [8] it was 19.5%; in assay [9], -7.68%.
Consider `CCOC(CC)C(=O)NCCC(=O)N1CCN(c2ccccn2)CC1` (stereo unspecified), for which the Percent Effect in [1] was -3.95%; in assay [2] it was 2.63%; in [3] it was 4.4%; in assay [4], 4.32%; with Trypanosoma cruzi it was 3.99%; in [5], -8.28%. The Percent Effect was 6.23% in [6]; -5.03% in the assay listed under Homo sapiens; 2.13% in assay [7]; 5.2% in [8]; 0.201% in assay [9].
